# Experimental data as given in paper PMC7862700, “An all-to-all approach to the identification of sequence-specific readers for epigenetic DNA modifications on cytosine”.
# Tests used:
# Assay in all cases: DAPPL (digital affinity profiling via proximity ligation, sequencing); 10 mM Tris-HCl pH 7.5, 50 mM NaCl, 1 mM DTT, 4% glycerol, room temperature, 30 min; GST-TFs on glutathione beads, 16-mer random dsDNA library, 0.1% formaldehyde crosslink after washing; high values mean tight binding
# Settings in all cases: protein: recombinant; tags: N-terminal GST; dsDNA, one strand shown
# FLI1 = target: T1, FLI1 (Homo sapiens, UniProt Q01543 1-452)
# T1 sequence: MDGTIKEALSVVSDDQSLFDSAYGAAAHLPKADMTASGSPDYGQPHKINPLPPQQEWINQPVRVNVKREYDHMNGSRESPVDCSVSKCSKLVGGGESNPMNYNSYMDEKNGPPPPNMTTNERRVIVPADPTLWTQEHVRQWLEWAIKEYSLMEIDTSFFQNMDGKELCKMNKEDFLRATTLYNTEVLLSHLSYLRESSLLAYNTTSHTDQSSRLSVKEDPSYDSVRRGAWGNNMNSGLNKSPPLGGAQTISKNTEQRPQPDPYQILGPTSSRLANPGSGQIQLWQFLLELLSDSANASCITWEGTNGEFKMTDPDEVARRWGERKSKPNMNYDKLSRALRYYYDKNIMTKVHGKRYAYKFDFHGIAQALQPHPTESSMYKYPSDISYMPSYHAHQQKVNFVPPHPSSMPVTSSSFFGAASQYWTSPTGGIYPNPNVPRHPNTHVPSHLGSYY
# In short: (§1)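 A tag-only sample was pooled with DNA-barcoded human transcription factors that had been expressed in yeast as GST fusions and captured on glutathione beads. The pools were incubated for 30 min at room temperature with 200 nmole of a random double-stranded 16-mer DNA library in Tris/NaCl/DTT/glycerol buffer, then washed, crosslinked with 0.1% formaldehyde, proximity-ligated (BsaI/T4 ligase, 1 h, 37 °C), PCR-amplified and sequenced on an Illumina NextSeq500. Binding signal is each hexamer's read frequency for a factor divided by its frequency for the tag-only sample.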
# ELK1 = target: T2, ELK1 (Homo sapiens, UniProt P19419 1-428)
# T2 sequence: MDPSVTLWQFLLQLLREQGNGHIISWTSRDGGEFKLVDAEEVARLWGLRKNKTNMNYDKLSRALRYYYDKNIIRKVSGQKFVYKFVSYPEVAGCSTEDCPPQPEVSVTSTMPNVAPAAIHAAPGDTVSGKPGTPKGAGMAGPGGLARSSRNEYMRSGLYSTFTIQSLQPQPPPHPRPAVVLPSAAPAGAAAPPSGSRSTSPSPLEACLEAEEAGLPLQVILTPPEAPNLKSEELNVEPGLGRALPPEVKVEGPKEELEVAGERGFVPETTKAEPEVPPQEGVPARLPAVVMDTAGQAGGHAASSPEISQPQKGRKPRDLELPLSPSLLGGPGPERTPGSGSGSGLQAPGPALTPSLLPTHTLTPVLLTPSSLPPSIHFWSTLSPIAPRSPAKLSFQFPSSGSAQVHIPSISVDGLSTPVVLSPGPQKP
# In short: as §1
# GABPA = target: T3, GABPA (Homo sapiens, UniProt Q06546 1-454)
# T3 sequence: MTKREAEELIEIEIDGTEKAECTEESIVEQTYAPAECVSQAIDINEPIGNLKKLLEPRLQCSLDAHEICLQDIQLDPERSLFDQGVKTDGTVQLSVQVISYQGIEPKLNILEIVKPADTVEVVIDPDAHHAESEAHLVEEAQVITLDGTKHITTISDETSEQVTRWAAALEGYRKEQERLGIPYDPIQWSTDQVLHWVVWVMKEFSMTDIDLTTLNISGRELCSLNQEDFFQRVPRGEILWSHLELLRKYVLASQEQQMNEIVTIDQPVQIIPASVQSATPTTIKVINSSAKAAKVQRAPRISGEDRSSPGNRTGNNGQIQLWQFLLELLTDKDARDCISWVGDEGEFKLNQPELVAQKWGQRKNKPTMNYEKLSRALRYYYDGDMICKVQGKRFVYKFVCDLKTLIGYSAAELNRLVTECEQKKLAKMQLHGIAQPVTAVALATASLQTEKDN
# In short: as §1
# ERG = target: T4, ERG (Homo sapiens, UniProt P11308 1-479)
# T4 sequence: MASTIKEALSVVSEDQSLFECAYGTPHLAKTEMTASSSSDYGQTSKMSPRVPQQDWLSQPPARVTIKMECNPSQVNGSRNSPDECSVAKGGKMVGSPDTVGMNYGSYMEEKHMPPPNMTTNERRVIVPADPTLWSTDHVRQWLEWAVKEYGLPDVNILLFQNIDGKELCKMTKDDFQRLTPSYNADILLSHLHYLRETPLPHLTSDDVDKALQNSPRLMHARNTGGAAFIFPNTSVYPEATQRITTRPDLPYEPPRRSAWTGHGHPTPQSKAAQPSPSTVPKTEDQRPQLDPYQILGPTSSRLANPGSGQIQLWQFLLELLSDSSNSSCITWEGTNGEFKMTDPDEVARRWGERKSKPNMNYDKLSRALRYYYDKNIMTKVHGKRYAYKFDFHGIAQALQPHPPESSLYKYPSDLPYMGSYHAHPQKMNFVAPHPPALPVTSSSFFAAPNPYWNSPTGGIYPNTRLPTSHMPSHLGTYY
# In short: as §1
# ELF1 = ELF1 (Homo sapiens, UniProt P32519 1-619)
# In short: as §1
# EHF = target: T5, EHF (Homo sapiens, UniProt Q9NZC4 1-300)
# T5 sequence: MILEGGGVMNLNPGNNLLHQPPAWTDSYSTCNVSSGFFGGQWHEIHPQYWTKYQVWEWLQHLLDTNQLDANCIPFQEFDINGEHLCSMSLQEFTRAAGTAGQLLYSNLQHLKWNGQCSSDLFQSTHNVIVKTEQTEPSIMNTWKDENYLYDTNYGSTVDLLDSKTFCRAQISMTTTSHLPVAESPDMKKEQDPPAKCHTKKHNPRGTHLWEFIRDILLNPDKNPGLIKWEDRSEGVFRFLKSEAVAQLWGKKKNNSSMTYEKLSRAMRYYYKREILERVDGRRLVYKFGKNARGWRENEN
# In short: as §1
# SPI1 = SPI1 (Homo sapiens, UniProt P17947 1-270)
# In short: as §1
# SPIB = SPIB (Homo sapiens, UniProt Q01892 1-262)
# In short: as §1
# ELK3 = target: T6, ELK3 (Homo sapiens, UniProt P41970 1-407)
# T6 sequence: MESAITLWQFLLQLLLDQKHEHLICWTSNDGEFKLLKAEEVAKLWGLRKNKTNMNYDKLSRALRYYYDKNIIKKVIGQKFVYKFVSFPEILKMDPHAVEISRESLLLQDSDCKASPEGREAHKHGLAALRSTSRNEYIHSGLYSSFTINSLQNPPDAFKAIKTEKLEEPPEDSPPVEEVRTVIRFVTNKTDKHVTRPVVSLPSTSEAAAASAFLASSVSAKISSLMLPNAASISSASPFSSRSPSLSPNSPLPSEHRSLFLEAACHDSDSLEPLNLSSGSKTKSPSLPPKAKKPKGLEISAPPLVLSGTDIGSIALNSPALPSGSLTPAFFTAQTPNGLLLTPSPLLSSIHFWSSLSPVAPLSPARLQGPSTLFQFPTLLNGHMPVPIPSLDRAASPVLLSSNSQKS
# In short: as §1
# Chain of SPIB (Q01892 whole entry): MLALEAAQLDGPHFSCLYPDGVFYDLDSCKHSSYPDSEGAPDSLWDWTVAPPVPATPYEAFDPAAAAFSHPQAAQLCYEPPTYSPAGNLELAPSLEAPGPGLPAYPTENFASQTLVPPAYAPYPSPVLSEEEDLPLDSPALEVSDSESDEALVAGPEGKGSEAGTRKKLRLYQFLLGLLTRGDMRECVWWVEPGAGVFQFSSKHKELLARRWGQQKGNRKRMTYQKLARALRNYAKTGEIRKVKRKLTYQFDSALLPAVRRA
# Chain of ELF1 (P32519 whole entry): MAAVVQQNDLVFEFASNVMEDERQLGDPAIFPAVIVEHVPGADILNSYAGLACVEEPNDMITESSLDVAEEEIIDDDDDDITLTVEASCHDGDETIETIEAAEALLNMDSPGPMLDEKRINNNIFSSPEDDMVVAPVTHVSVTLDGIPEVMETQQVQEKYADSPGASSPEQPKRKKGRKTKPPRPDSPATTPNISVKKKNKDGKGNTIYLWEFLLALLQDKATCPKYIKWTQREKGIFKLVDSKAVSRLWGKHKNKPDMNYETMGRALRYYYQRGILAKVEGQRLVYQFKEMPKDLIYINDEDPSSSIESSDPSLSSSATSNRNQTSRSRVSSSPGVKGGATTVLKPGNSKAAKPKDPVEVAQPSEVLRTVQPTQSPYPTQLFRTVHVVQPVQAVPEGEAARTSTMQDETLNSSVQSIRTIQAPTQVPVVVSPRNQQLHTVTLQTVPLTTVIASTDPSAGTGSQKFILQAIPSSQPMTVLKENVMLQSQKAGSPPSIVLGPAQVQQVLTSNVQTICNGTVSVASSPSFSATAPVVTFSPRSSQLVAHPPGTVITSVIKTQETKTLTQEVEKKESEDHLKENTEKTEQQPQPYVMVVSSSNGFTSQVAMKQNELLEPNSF
sequence,measurement,setting,value
CGATTT,binding signal,FLI1,"1.23 fold enrichment (6-mer frequency, TF over GST control)"
same,binding signal,ELK1,"1.08 fold enrichment (6-mer frequency, TF over GST control)"
same,binding signal,GABPA,"1.08 fold enrichment (6-mer frequency, TF over GST control)"
same,binding signal,ERG,"1.17 fold enrichment (6-mer frequency, TF over GST control)"
same,binding signal,ELF1,"1.09 fold enrichment (6-mer frequency, TF over GST control)"
same,binding signal,EHF,"1.26 fold enrichment (6-mer frequency, TF over GST control)"
same,binding signal,SPI1,"1.09 fold enrichment (6-mer frequency, TF over GST control)"
same,binding signal,SPIB,"1.1 fold enrichment (6-mer frequency, TF over GST control)"
same,binding signal,ELK3,"1.04 fold enrichment (6-mer frequency, TF over GST control)"
